Compound activity from PubChem.
This is a sample that favours compounds with a hit; in the whole collection about 3.7% have one here.
Nrf2 ARE act: qHTS of Nrf2 Activators | AID 624171, 2012 | Potency, µM (doses to about 46.1 µM), for inactives: at the highest dose activation, usual class: activators | AREc32 ARE-luciferase reporter (MCF7-derived line), luminescence, 24 h | hit rate 0.31% among 410,000; further: potency means the concentration at half of the fitted maximal effect; % of control where 0% means no effect; nearly all actives have a fitted effect of over 65% in size
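Cells of the AREc32 ARE-luciferase line are plated in OPTI-MEM containing 5% FBS and left overnight at 37 deg C. Compounds are pinned in, incubation continues 24 hr, and firefly luciferase signal is then measured.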
A549 tox: Nrf2 qHTS screen for inhibitors: counterscreen for cytotoxicity; Potency, µM (series often up to 46 µM), inactives show top-dose activity change, negative = cytotoxicity, usual class: inhibitors; A549 ARE-Fluc cells, CellTiter-Fluor viability, 18-24 h; hit rate 0.16% among 390,000; AID 504648, 2011; further: potency means the concentration at half of the fitted maximal effect; on the % scale 0 is the no-effect control and ±100 the full control effect
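Cytotoxicity counterscreen: CellTiter-Fluor fluorescence was measured in A549 ARE_Fluc cells after 18-24 h of compound exposure in a concentration series. The subsequent BugLite luminescent read reports ARE-luciferase activity.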
TCR activator: Activators of T cell receptors: qHTS campaign; primary human leukocytes, anti-CD3, IL-2 HTRF, 48 h; Potency, µM (highest dose often 9.22 µM), for inactives: top-dose activation of IL-2 secretion, actives largely listed as activators; 330,000 tested, under 10 active; AID 504894, 2011; further: % of control where 0% means no effect
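Using a-CD3 beads without co-stimulation, primary human leukocytes were exposed to compounds for 48 hr. An HTRF IL-2 kit measured the cytokine, with europium-to-d2 energy transfer producing emission at 665nm upon 320nm excitation.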
miR-21 act: qHTS Assay for Modulators of miRNAs and/orActivators of miR-21; HeLa miR-21 FLuc reporter, luciferase, 48 h; AID 2288, 2010; 340,000 tested, under 10 active; Potency, µM (titrated, usually from 38.3 µM), without a hit: at the highest dose activity change, positive = activation, actives largely listed as activators;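 further: % of control where 0% means no effect; miR-21 action dims this reporter so a rising signal means less miR-21 action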
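Luminescence from a firefly luciferase reporter carrying a miR-21 binding site downstream, stably expressed under a CMV promoter in HeLa cells that make miR-21 endogenously, reports miRNA modulation after 48 h compound exposure up to approximately 40uM final.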
Nrf2 inh: Nrf2 qHTS screen for inhibitors. hit rate 2.1% among 360,000. A549 ARE-Fluc reporter, luciferase luminescence, 18-24 h. Potency, µM (top dose mostly 46 µM), without a hit: at the top dose activity change, negative = inhibition, most hits filed as inhibitors; further: potency means the concentration at half of the fitted maximal effect; on the % scale 0 is the no-effect control and ±100 the full control effect; nearly all actives have a fitted effect of over 60% in size
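In this cell-based qHTS, ARE-driven firefly luciferase in A549 cells reports Nrf2 activity; the luminescent signal after BugLite lysis is the measured value, with a prior CellTiter-Fluor read for cell health.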
ClpP mod: qHTS Assay for Activators of ClpP; ATP-dependent Clp protease proteolytic subunit (Bacillus subtilis (strain 168)), P80244; purified B. subtilis ClpP, FRET peptide cleavage, 20 min; Potency, µM (series often up to 57.5 µM), without a hit: top-dose activity change, negative = active; hit rate 1.9% among 340,000; AID 651965, 2013; active means well fitted falling curve with a large enough effect; inconclusive means small, poorly fitted or top-dose-only effect; inactive means no such curve, though single readings can be large or run the other way; further: potency means the concentration at half of the fitted maximal effect; the source files actives as falling curves though it sought activators and does not explain the sign; nearly all actives have a fitted effect of over 65% in size
Target sequence (P80244 whole entry, looked up): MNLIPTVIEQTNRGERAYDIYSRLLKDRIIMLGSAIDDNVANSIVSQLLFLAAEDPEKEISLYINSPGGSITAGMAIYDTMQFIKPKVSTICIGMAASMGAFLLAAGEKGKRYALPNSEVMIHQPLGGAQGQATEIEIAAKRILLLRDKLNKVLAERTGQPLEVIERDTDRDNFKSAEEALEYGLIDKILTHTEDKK
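Buffer: 100 mM Tris/HCl pH8, 100 mM KCl, 0.05% low protease BSA, 2.5% glycerol, 0.01% Tween-20. ClpP 10 microg/mL final; 20 min RT; delta FRET normalized to ADEP and DMSO controls.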
Numbers without * were called inactive; ? = inconclusive; · = no result shown; [ ] = dose if it differs, or a comment. Unless noted, the call rests on the fitted dose curve; in most records, active means well fitted curve in the direction sought with a large enough effect; inconclusive means small, poorly fitted or top-dose-only effect, or another doubt; inactive means no such curve, though single readings can be large; an effect the other way counts as inactive or inconclusive.

SMILES	Nrf2 ARE act	A549 tox	TCR activator	miR-21 act	Nrf2 inh	ClpP mod
COc1ccccc1NC(=O)c1ncoc1-c1ccco1	?	11%	·	-15%	·	132%
COC(=O)c1ccccc1NC(=O)NCc1ccco1	22%	4%	·	-7%	-6%	28µM*
Cn1c(N2CCOCC2)nc(-c2ccccc2)c1-c1ccccc1	0%	15%	-4%	6%	?	11µM*
CCCCCCCCCC[n+]1ccc(/C=C/c2c[nH]c3ccccc23)cc1	·	·	·	·	·	2%
CCN(CC)S(=O)(=O)c1cc(-c2nnc(-c3ccc(Br)cc3)o2)ccc1Cl	-1%	-22%	-2%	-5%	21µM*	?
O=C(CSC1=NCCS1)NC(NC(=O)CSC1=NCCS1)c1ccccc1	2%	-15%	2%	5%	?	·
Nc1c(S(=O)(=O)c2cccs2)c2nc3ccccc3nc2n1CC1CCCO1 (configuration not stated)	-1%	9%	10%	0%	1%	8%
Cc1ccc2c(c1)nnn2C1CCN(CC(=O)N(c2ccccc2)c2ccccc2)CC1	2%	?	3%	13%	15µM*	-12%
COc1cccc(NC(=O)CN(C)C(=O)c2cc(CN3C(=O)c4ccccc4C3=O)ccc2OC)c1	0%	0%	2%	·	7%	0%
NNc1ccc2c(C(F)(F)F)cc(C(F)(F)F)nc2n1	0%	-10%	·	-12%	?	·
COc1ccc(-c2cc(C(F)(F)F)n3nc(C(=O)OC(C)C)cc3n2)cc1	4%	0%	·	5%	·	-3%
COc1ccc(Cn2c(=O)[nH]c3cc(C(=O)N4CCN(Cc5ccccc5)CC4)ccc3c2=O)cc1	-1%	-20%	3%	22%	23µM*	-14%
C[C@@H]1CN([C@@H](C)CO)C(=O)c2cc(Br)cnc2O[C@H]1CN(C)S(=O)(=O)c1cccs1	-1%	·	·	·	·	0%
CCN1C(=O)C(CC(=O)Nc2c(C)cccc2C)Nc2cc(S(=O)(=O)N(C)C)ccc21 (configuration not stated)	0%	4%	-5%	-2%	-14%	28µM*
Cc1noc2ncnc(NCc3ccc(Cl)cc3)c12	3%	0%	·	27%	?	0%
CCCCC1OC2(C)OC(=N)C1(C#N)C(C#N)(C#N)C2c1ccccc1 (configuration not stated)	0%	3%	-1%[46.1 µM]	-7%	5%	32µM*
CN(C)c1ccc(/C=C/c2ccnc3ccccc23)cc1Br	·	·	·	·	·	-2%
COc1ccc2nc(N3CCOCC3)cc(C)c2c1	0%	-3%	·	-50%	?	13µM*
Cc1cccn2c(=O)c3cc(C#N)c(=NC(=O)c4ccncc4)n(CCCOC(C)C)c3nc12	3%	?	-1%	0%	-21%	7%
CCN(Cc1ccccc1)c1ccc(/C=N/NC(=O)c2cccc(S(=O)(=O)N3CCOCC3)c2)cc1	3%	-22%	1%[46.1 µM]	?	12µM*	-10%
COc1cc(CCC(=O)Nc2ccc(C)c(S(=O)(=O)N(C)C)c2)cc(OC)c1OC	2%	-14%	-5%	12%	23µM*	-4%
FC(F)(F)c1cccc(N2CCN(C(=S)NC3CCCC3)CC2)c1	0%	-17%	-1%	20%	23µM*	4%
CC(=O)c1cn(CC(=O)Nc2ccccc2C)c2ccccc12	0%	-6%	3%	11%	9.2µM*	-4%
O=c1[nH]nc2c3ccccc3occ1-2	·	·	·	·	·	1%
